# Bioassay records (PubChem BioAssay)
# GLP1R ag – qHTS of GLP-1 Receptor Agonists. HEK293 GLP-1R CRE-luciferase, luminescence, 4-6 h; cells express a hypersensitive GLP-1R form. Potency, µM (titrated, usually from 45.6 µM), for inactives: at the highest dose activation, hits mostly activators. 380,000 compounds, 0.007% hits; also: potency is read from the fitted curve at half-maximal effect; % of control where 0% means no effect
# mIDH1 inhibitor – qHTS for Inhibitors of mutant isocitrate dehydrogenase 1 (IDH1): qHTS. Isocitrate dehydrogenase [NADP] cytoplasmic (Homo sapiens), O75874. IDH1-R132H enzyme, NADPH consumption, diaphorase/resazurin fluorescence. Potency, µM (top dose mostly 76.6 µM), for inactives: top-dose activity change, negative = inhibition, most hits filed as inhibitors. 390,000 compounds, 0.093% hits. AID 602179, 2012; also: potency is read from the fitted curve at half-maximal effect; % is scaled to controls: 0 for no effect and ±100 for the full control effect; nearly all actives have a fitted effect of over 65% in size
#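 IDH1-R132H (0.5 ug/mL) preincubated 30 min with compound, then NADPH (0.016 mM) and alpha-KG (2 mM) added; 80 min at RT, pH 7.5. Remaining NADPH coupled via diaphorase/resazurin to fluorescence (540/590 nm); concentration-response curves normalized to no-enzyme control.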
# PTHR1 agonist – qHTS for PTHR1 Agonists: Primary Screen; HEK293 GP2 PTHR1 cells, GloSensor cAMP luminescence, 1 h; AID 743266, 2014; 410,000 compounds, 0.075% hits; Potency, µM (doses to about 115 µM), for inactives: at the highest dose activation, usual class: activators; also: potency is read from the fitted curve at half-maximal effect; nearly all actives have a fitted effect of over 55% in size
# Target sequence (Q03431 whole entry, looked up): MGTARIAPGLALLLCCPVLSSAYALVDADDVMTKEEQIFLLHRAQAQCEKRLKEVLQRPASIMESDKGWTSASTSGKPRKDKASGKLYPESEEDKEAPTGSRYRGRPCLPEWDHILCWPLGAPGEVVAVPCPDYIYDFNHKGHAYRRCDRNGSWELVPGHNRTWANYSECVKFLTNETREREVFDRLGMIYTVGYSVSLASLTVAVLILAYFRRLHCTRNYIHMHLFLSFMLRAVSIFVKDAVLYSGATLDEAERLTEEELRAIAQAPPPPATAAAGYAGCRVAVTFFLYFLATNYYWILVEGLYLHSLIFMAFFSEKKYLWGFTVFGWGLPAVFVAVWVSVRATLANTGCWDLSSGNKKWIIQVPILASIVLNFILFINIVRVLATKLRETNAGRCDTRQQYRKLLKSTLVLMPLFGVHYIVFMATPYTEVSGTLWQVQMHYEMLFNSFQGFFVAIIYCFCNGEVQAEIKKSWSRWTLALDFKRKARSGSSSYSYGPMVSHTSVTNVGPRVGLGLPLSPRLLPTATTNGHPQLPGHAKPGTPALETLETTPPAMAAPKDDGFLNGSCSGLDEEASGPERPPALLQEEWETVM
#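 HEK-293-derived GP2 cells expressing PTHR1 and a GloSensor cAMP reporter, 3,000/well, plated overnight, given luciferin plus IBMX (each 0.5 mM as added) for 1 h at 37 °C, then compound for 1 h at 37 °C. Luminescence was read after 15 min at room temperature.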
# LDHA inh – qHTS assay for inhibitors of human lactate dehydrogenase; L-lactate dehydrogenase A chain (Homo sapiens), P00338; purified LDHA, NADH/diaphorase-resazurin fluorescence; hits give low values; activity change, % (values are at about 110 or 230 µM); 480,000 compounds, 0.15% hits; in the data active = activity change below about -30%; inconclusive = mostly about -25% to -30%;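 also: plate controls were DMSO wells for no effect and wells without enzyme for full effect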
#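 Remaining NADH was detected by diaphorase (0.133 mg/mL) converting 37 µM resazurin to fluorescent resorufin, read at 0 and 20 minutes. The preceding 5-minute room-temperature reaction used 2 nM LDHA, 0.2 mM sodium pyruvate and 0.06 mM NADH at pH 7.4.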
# GLP1R inv ag – qHTS of GLP-1 Receptor Inverse Agonists (Inhibition Mode). Glucagon-like peptide 1 receptor (Homo sapiens), P43220. HEK293 GLP-1R CRE-luciferase, luminescence, 24 h; GLP-1R form is constitutively active. Potency, µM (titrated, usually from 38.3 µM), inactives show top-dose activity change, negative = inhibition, hits mostly inhibitors. 410,000 compounds, 1.6% hits; also: potency is read from the fitted curve at half-maximal effect; % is scaled to controls: 0 for no effect and ±100 for the full control effect; nearly all actives have a fitted effect of over 55% in size
#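 Seeding at 200 cells/uL, 12 h culture, 24 hr compound treatment, then luciferase reagent and a luminescence read; cells are HEK293 stably expressing a constitutively active GLP-1R plus cAMP-responsive luciferase.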
# GLP1R cytotox – qHTS of GLP-1 Receptor Inverse Agonists: Cytotox Screen; HEK293 cAMP-luciferase reporter cells, luminescence, 24 h; Potency, µM (highest dose often 38.3 µM), for the others: at the top dose activity change, negative = inhibition, actives largely listed as inhibitors; 410,000 compounds, 0.13% hits; AID 624418, 2012;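 also: loss of luciferase light is scored as toxicity; potency is read from the fitted curve at half-maximal effect; % is scaled to controls: 0 for no effect and ±100 for the full control effect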
#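 Compound-treated cells are incubated 24 hr at 37 deg C under 5% CO2 after a 12 hour attachment period, then luciferase detection reagent is added and luminescence is measured following 12 min at room temperature; lowered signal indicates toxicity.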
# * marks the source's active call; other numbers are inactive results; i = inactive; u = inconclusive; x = no result shown; ! = a repeat was not active; [ ] = another dose, or the depositor's remark. An excerpt weighted towards active compounds, which were near 1.7% of everything screened. Unless noted, calls follow the shape of the dose curve; as a rule, active = well fitted curve in the direction sought with a large enough effect; inconclusive = small, poorly fitted or top-dose-only effect, or another doubt; inactive = no such curve, though single readings can be large; an effect the other way counts as inactive or inconclusive.
SMILES,GLP1R ag,mIDH1 inhibitor,PTHR1 agonist,LDHA inh,GLP1R inv ag,GLP1R cytotox
COc1ccc2oc(=O)cc(-c3cc4cccc(OC)c4o3)c2c1,7%,18%,-4%,-33*!,-9%,-5%
O=C(CC1C(=O)N(c2ccccc2)C(=S)N1c1ccccc1)c1ccc(Br)cc1 (stereo unspecified),9%,-1%,i,-11,11µM*,1%
COc1ccc(NC(=O)c2cnn(-c3ccc(F)cc3F)c2C2CCN(C(=O)OC(C)(C)C)CC2)cc1Cl,x,-4%,-8%,7,u,-10%
COC(=O)c1ccc2nc(-c3ccc(S(C)(=O)=O)cc3)cn2c1,1%,2%,-16%,-1,-6%,18%
COC(=O)c1cc(S(=O)(=O)N(C)CC(=O)Nc2ccc(Br)c(C)c2)cn1C,x,x,x,2,x,x
COCCN=C1Sc2nc3ccc(C)cc3cc2CN1Cc1cccs1,17%,9%,-30%,8,u,5%[7.66 µM]
COC(=O)CCC(C#N)(CCC(=O)OC)c1ccc(OC)c(OC)c1,x,x,x,-6,x,x
Cc1ccc(C2(c3ccccc3)NC(=O)N(CC(=O)NCc3ccccc3)C2=O)cc1C (stereo unspecified),0%,-7%,-8%,-1,6.3µM*,-17%
Cc1cccc(Oc2ccc(S(=O)(=O)N3CCCCC3)cc2N)c1,19%,1%,-26%,-4,10µM*,-16%
S=C(Nc1cccc(Cl)c1)N(CCCN1CCCC1)Cc1cccn1Cc1ccc(Cl)cc1,-2%,1%,-9%,-2,u,u
O=C(Nc1ccc(F)c(Cl)c1)c1ccccc1OCC1CCCO1 (stereo unspecified),x,x,x,7,x,x
O=C(N/N=C/c1sc(=O)n(Cc2ccc(Br)cc2)c1Cl)c1ccco1,0%,-6%,-10%,-46*,u,u
CC(C)C(OC(=O)c1nsc(Cl)c1Cl)C(=O)NCC1CCCO1 (stereo unspecified),-4%,0%,50µM*,0,4%,-13%
CC(=O)Nc1nnc(SCc2ccc(F)cc2)s1,-1%,3%,i,-6,33%,2%
O=C(Nc1cccc(Cl)c1)N1CCN2C(=O)c3ccccc3C12c1ccccc1 (stereo unspecified),-17%,-7%,-22%,-2,8.9µM*,u
Cc1ccc(COn2c(-c3ccc(Cl)cc3Cl)nc3ncccc32)cc1,-3%,2%,-95%[57.5 µM],4,10µM*,-29%
COc1c(C(O)CC(C)C)ccc2c1C(=O)OCc1cc(C)cc(O)c1O2 (stereo unspecified),-5%,-8%,-47%,9,11µM*,-1%
O[C@@H]1CN(CC2CCCCC2)[C@@H](c2ccccc2)C[C@H]1n1cc(C2CC2)nn1,-2%,-1%,-39%,-4,4%,-5%
O=C(NCCN1CCOCC1)c1ccc(Cl)c(S(=O)(=O)N2CCCCC2)c1,3%,11%,-59%,-6,-6%,6%
COc1ccc(-n2c(SCC(=O)Nc3ccccc3)nnc2-c2ccoc2C)cc1,2%,2%,i,-6,u,17%
O=C(NCC1OCCc2ccccc21)c1cccc(Br)c1 (stereo unspecified),x,x,x,-42*,x,x
Cc1ccc(-n2ncc3c(NCC(C)C)ncnc32)c(C)c1,x,25%,0%,1,u,0%
CC1(C)CC(N2CCN(Cc3ccccc3)CC2)=CC(=[N+]2CCCCC2)C1,1%,5%,-84%,-43*,u,-27%
O=C(CNC(=S)N(Cc1ccccc1)Cc1cccs1)NCc1ccc(F)cc1,7%,-9%,-22%,-2,2.8µM*,-24%
